Source: PMC7862700, “An all-to-all approach to the identification of sequence-specific readers for epigenetic DNA modifications on cytosine”

Key:
Assay in all cases: DAPPL (digital affinity profiling via proximity ligation, sequencing); 10 mM Tris-HCl pH 7.5, 50 mM NaCl, 1 mM DTT, 4% glycerol, room temperature, 30 min; GST-TFs on glutathione beads, 16-mer random dsDNA library, 0.1% formaldehyde crosslink after washing; high values mean tight binding
Conditions in all cases: protein: recombinant; tags: N-terminal GST; dsDNA, one strand shown
ERF = molecular target: T1, ERF (Homo sapiens, UniProt P50548 1-548)
T1 sequence: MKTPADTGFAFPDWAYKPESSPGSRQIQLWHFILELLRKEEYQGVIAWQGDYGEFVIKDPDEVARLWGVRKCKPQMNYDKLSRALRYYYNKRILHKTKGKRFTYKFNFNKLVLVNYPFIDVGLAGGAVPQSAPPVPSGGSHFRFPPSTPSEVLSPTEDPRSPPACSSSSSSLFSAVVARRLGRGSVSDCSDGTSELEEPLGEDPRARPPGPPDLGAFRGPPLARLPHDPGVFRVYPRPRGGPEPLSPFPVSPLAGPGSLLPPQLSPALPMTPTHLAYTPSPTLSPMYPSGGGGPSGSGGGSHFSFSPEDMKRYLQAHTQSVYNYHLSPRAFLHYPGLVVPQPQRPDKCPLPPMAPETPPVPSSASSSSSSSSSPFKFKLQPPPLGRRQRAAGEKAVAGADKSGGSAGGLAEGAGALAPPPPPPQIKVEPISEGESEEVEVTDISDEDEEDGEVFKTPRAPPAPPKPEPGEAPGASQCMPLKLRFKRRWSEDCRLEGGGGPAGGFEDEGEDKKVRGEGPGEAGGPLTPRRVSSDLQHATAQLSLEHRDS
Outline: (§1)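 After expression in yeast as GST fusions, human transcription factors were bound to glutathione beads, DNA-barcoded and mixed with a tag-only sample. The pools were incubated with 200 nmole of a 16-mer random double-stranded DNA library in Tris/NaCl/DTT/glycerol buffer (30 min, room temperature), washed and crosslinked with 0.1% formaldehyde. Proximity ligation with BsaI/T4 ligase ran for 1 h at 37 °C, before PCR amplification and sequencing on an Illumina NextSeq500. Binding signal is a hexamer's read frequency for a factor divided by its frequency for the tag-only sample.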

ETV3L = molecular target: T2, ETV3L (Homo sapiens, UniProt Q6ZN32 1-361)
T2 sequence: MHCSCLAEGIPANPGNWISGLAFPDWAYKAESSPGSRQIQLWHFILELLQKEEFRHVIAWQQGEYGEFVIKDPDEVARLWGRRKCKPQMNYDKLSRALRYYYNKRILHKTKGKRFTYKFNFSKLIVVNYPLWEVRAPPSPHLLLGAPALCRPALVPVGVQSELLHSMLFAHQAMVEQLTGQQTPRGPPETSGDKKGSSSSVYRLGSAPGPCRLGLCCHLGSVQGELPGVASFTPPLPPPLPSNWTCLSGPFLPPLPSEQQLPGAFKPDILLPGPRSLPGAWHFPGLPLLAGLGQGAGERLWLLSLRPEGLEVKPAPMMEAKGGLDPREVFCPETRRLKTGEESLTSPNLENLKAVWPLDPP
Outline: as §1

ETS2 = molecular target: T3, ETS2 (Homo sapiens, UniProt P15036 1-469)
T3 sequence: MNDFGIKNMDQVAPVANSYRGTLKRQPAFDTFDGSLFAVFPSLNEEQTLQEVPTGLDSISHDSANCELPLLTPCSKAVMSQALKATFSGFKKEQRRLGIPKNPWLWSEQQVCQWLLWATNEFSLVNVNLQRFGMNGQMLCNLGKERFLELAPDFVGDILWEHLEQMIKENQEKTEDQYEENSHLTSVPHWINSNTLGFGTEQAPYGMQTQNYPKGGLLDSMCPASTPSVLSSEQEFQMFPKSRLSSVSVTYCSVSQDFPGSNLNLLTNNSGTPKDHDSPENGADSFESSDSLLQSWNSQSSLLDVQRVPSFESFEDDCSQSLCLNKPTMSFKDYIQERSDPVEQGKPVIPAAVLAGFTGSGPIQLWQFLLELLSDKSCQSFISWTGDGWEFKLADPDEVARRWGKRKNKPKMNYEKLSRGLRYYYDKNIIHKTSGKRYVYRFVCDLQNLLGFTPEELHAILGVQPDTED
Outline: as §1

ETV7 = molecular target: T4, ETV7 (Homo sapiens, UniProt Q9Y603 1-341)
T4 sequence: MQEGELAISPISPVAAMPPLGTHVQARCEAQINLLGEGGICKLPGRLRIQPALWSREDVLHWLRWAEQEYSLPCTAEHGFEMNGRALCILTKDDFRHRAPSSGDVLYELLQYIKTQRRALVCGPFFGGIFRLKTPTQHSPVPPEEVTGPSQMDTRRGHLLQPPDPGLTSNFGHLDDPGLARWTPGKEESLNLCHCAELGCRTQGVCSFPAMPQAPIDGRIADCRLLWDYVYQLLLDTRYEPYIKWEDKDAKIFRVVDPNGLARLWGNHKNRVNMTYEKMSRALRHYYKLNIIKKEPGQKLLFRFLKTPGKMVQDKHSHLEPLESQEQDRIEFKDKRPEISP
Outline: as §1

ELF5 = molecular target: T5, ELF5 (Homo sapiens, UniProt Q9UKW6-2 1-255)
T5 sequence: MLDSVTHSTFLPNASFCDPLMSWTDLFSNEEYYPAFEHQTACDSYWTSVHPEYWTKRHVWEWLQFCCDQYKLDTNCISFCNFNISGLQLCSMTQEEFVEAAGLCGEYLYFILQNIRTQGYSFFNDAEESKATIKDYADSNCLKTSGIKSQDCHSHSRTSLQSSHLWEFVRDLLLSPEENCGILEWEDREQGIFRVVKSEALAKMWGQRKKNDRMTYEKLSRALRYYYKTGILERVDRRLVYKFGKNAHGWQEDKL
Outline: as §1

ETV3 = molecular target: T6, ETV3 (Homo sapiens, UniProt P41162-2 1-143)
T6 sequence: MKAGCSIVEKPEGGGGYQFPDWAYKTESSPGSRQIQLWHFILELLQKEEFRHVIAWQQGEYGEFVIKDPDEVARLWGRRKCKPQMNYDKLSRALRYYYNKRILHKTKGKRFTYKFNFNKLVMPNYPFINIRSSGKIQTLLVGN
Outline: as §1

ETV6 = ETV6 (Homo sapiens, UniProt P41212 1-452)
Chain of ETV6 (P41212 whole entry): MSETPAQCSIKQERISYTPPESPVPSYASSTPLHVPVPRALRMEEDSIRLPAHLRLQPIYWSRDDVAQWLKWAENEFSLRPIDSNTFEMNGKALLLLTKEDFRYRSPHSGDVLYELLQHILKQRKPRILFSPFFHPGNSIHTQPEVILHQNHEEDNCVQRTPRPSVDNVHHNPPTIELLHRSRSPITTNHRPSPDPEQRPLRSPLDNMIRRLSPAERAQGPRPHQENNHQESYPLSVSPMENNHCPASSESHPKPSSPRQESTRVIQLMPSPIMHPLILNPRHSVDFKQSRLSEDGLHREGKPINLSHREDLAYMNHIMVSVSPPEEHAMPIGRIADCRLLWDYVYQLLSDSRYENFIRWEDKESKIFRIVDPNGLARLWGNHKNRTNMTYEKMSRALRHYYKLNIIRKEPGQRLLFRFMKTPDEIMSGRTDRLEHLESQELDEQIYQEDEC
Outline: as §1

SPDEF = molecular target: T7, SPDEF (Homo sapiens, UniProt O95238 1-335)
T7 sequence: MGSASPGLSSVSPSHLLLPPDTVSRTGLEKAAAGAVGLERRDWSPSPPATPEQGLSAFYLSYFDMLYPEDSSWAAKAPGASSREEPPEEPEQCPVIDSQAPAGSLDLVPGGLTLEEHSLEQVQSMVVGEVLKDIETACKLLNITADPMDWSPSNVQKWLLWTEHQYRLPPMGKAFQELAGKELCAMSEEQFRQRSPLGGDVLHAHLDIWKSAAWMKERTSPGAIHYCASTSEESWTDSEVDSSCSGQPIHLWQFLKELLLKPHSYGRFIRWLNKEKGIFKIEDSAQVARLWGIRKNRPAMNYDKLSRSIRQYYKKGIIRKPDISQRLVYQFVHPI
Outline: as §1

Sequence | binding signal (ERF) | binding signal (ETV3L) | binding signal (ETS2) | binding signal (ETV7) | binding signal (ELF5) | binding signal (ETV3) | binding signal (ETV6) | binding signal (SPDEF)
ACTCGC | 1.17 fold enrichment (6-mer frequency, TF over GST control) | 1.08 fold enrichment (6-mer frequency, TF over GST control) | 1.14 fold enrichment (6-mer frequency, TF over GST control) | 1.09 fold enrichment (6-mer frequency, TF over GST control) | 1.08 fold enrichment (6-mer frequency, TF over GST control) | 1.08 fold enrichment (6-mer frequency, TF over GST control) | 1.25 fold enrichment (6-mer frequency, TF over GST control) | –
TTGAGG | 1.12 fold enrichment (6-mer frequency, TF over GST control) | 1.03 fold enrichment (6-mer frequency, TF over GST control) | 1.04 fold enrichment (6-mer frequency, TF over GST control) | 1.03 fold enrichment (6-mer frequency, TF over GST control) | 1.11 fold enrichment (6-mer frequency, TF over GST control) | 1.12 fold enrichment (6-mer frequency, TF over GST control) | 1.13 fold enrichment (6-mer frequency, TF over GST control) | –
AAAGCT | 1.02 fold enrichment (6-mer frequency, TF over GST control) | 1.01 fold enrichment (6-mer frequency, TF over GST control) | 1.03 fold enrichment (6-mer frequency, TF over GST control) | 1.03 fold enrichment (6-mer frequency, TF over GST control) | 1.01 fold enrichment (6-mer frequency, TF over GST control) | 1.04 fold enrichment (6-mer frequency, TF over GST control) | 1.09 fold enrichment (6-mer frequency, TF over GST control) | –
ATAAAG | 1.02 fold enrichment (6-mer frequency, TF over GST control) | 1.01 fold enrichment (6-mer frequency, TF over GST control) | 1 fold enrichment (6-mer frequency, TF over GST control) | 1.09 fold enrichment (6-mer frequency, TF over GST control) | 1.03 fold enrichment (6-mer frequency, TF over GST control) | 1.05 fold enrichment (6-mer frequency, TF over GST control) | 1.03 fold enrichment (6-mer frequency, TF over GST control) | –
CTGGCC | 1.19 fold enrichment (6-mer frequency, TF over GST control) | 1.11 fold enrichment (6-mer frequency, TF over GST control) | 1.17 fold enrichment (6-mer frequency, TF over GST control) | 1.03 fold enrichment (6-mer frequency, TF over GST control) | 1.01 fold enrichment (6-mer frequency, TF over GST control) | 1.06 fold enrichment (6-mer frequency, TF over GST control) | 1.23 fold enrichment (6-mer frequency, TF over GST control) | –
AGCTGC | 1.17 fold enrichment (6-mer frequency, TF over GST control) | 1.07 fold enrichment (6-mer frequency, TF over GST control) | 1.17 fold enrichment (6-mer frequency, TF over GST control) | 1.16 fold enrichment (6-mer frequency, TF over GST control) | 1.06 fold enrichment (6-mer frequency, TF over GST control) | 1.16 fold enrichment (6-mer frequency, TF over GST control) | 1.11 fold enrichment (6-mer frequency, TF over GST control) | –
AGGCTC | 1.14 fold enrichment (6-mer frequency, TF over GST control) | 1.08 fold enrichment (6-mer frequency, TF over GST control) | 1.02 fold enrichment (6-mer frequency, TF over GST control) | 1.04 fold enrichment (6-mer frequency, TF over GST control) | 1.04 fold enrichment (6-mer frequency, TF over GST control) | 1.01 fold enrichment (6-mer frequency, TF over GST control) | 1.16 fold enrichment (6-mer frequency, TF over GST control) | –
CATTAT | 1.21 fold enrichment (6-mer frequency, TF over GST control) | 1.24 fold enrichment (6-mer frequency, TF over GST control) | 1.21 fold enrichment (6-mer frequency, TF over GST control) | 1.31 fold enrichment (6-mer frequency, TF over GST control) | 1.12 fold enrichment (6-mer frequency, TF over GST control) | 1.15 fold enrichment (6-mer frequency, TF over GST control) | 1.2 fold enrichment (6-mer frequency, TF over GST control) | –
GTCACT | 1.07 fold enrichment (6-mer frequency, TF over GST control) | 1.08 fold enrichment (6-mer frequency, TF over GST control) | 1.13 fold enrichment (6-mer frequency, TF over GST control) | 1.09 fold enrichment (6-mer frequency, TF over GST control) | 1.07 fold enrichment (6-mer frequency, TF over GST control) | 1.01 fold enrichment (6-mer frequency, TF over GST control) | – | –
TAGTGC | 1.12 fold enrichment (6-mer frequency, TF over GST control) | 1.05 fold enrichment (6-mer frequency, TF over GST control) | 1.08 fold enrichment (6-mer frequency, TF over GST control) | – | – | 1.05 fold enrichment (6-mer frequency, TF over GST control) | 1.12 fold enrichment (6-mer frequency, TF over GST control) | 1.06 fold enrichment (6-mer frequency, TF over GST control)
